# Assay results as given in PubChem BioAssay (NCI).
# Compounds without any hit were thinned out: in the full panel of roughly 83,000, 20% have a hit.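 Results are percent growth after 48 hours of single-concentration exposure. 100 means growth as in untreated cells, lower positive values show inhibition; negative values down to -100 show cell death.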 Unmarked numbers belong to inactive results. The source made the active and inactive calls. Rule for the calls: active = growth percent below 10; inactive = the rest.
# Tests used:
# Assay in all cases: NCI-60 one-dose screen, 48 h (100 = growth as untreated, 0 = no growth, -100 = all killed)
# Details in all cases: 10 µM unless noted
# DU-145 prostate = tested on: DU-145 prostate
# K-562 leukemia = tested on: K-562 leukemia
# MALME-3M melanoma = tested on: MALME-3M melanoma
# MDA-MB-231 breast = tested on: MDA-MB-231 breast
# RXF 393 renal = tested on: RXF 393 renal
# SF-268 CNS = tested on: SF-268 CNS
# SF-295 CNS = tested on: SF-295 CNS
# SF-539 CNS = tested on: SF-539 CNS
# UACC-257 melanoma = tested on: UACC-257 melanoma
# M14 melanoma = tested on: M14 melanoma
# HCT-15 colon = tested on: HCT-15 colon
# HT29 colon = tested on: HT29 colon
# SNB-75 CNS = tested on: SNB-75 CNS
# SNB-19 CNS = tested on: SNB-19 CNS
# U251 CNS = tested on: U251 CNS
# PC-3 prostate = tested on: PC-3 prostate
# SK-MEL-5 melanoma = tested on: SK-MEL-5 melanoma
# UACC-62 melanoma = tested on: UACC-62 melanoma
# LOX IMVI melanoma = tested on: LOX IMVI melanoma
# SK-MEL-28 melanoma = tested on: SK-MEL-28 melanoma
Structure (SMILES),growth (DU-145 prostate) [%],growth (K-562 leukemia),growth (MALME-3M melanoma),growth (MDA-MB-231 breast),growth (RXF 393 renal),growth (SF-268 CNS) [%],growth (SF-295 CNS),growth (SF-539 CNS),growth (UACC-257 melanoma),growth (M14 melanoma),growth (HCT-15 colon),growth (HT29 colon),growth (SNB-75 CNS),growth (SNB-19 CNS) [%],growth (U251 CNS),growth (PC-3 prostate) [%],growth (SK-MEL-5 melanoma),growth (UACC-62 melanoma),growth (LOX IMVI melanoma),growth (SK-MEL-28 melanoma)
C=C1C(=O)O[C@H]2[C@H]1CC/C(COC(=O)C(C)c1ccc(CC(C)C)cc1)=C\CC[C@@]1(C)O[C@@H]21 (stereo not given in full),47.2,-4.97% (active),-25.6% (active),-58% (active),-50.1% (active),33.8,83.1%,22.1%,47.9%,16.1%,-56.1% (active),-54.1% (active),56.6%,64.1,1.42% (active),16.4,7.78% (active),6.52% (active),-89.1% (active),5.16% (active)
CCOC(=O)Nc1ccc(-c2nc(-c3cccc(OC)c3)c(-c3ccnc(Br)c3)[nH]2)cc1,51.9,11.9%,40.5%,41.2%,-27% (active),51.9,-36.1% (active),21.7%,56.1%,36%,5.65% (active),25.7%,32.6%,46.1,39%,11.2,25.7%,21.2%,4.57% (active),42%
C/C(=N/NC(N)=S)c1sc(Nc2cccc(Cl)c2)nc1C,81.7,68.7%,93.1%,65%,89.6%,75.1,88.7%,83.7%,101%,88.3%,57.8%,79%,120%,87.9,89.8%,74.8,87.1%,92.9%,63.6%,94.8%
Cc1ccc(C(C)C)cc1C(=O)C[n+]1ccccc1,107,105%,95.9%,112%,121%,98.8,93.5%,97.1%,115%,95.6%,99.7%,88.2%,95%,106,104%,99.1,106%,106%,100%,97.3%
c1ccc(-c2nc3sc(-c4ccccc4)cn3n2)cc1,84.4,88.5%,124%,64.5%,97.7%,92.3,101%,98.7%,86%,86.7%,91.6%,90.3%,84.3%,88.5,93.6%,63,80%,66.9%,83.3%,107%
CC(=O)OC[C@H]1OC(Sc2sc(C(=O)c3ccc(Br)cc3)c(N)c2-c2nc3ccccc3s2)[C@H](OC(C)=O)[C@@H](OC(C)=O)[C@H]1OC(C)=O (stereo not given in full),110,92.2%,98.1%,80.6%,115%,93,97.1%,95.2%,104%,96.1%,99.7%,106%,74.5%,87.4,96.2%,70.8,36.3%,60.4%,96.8%,104%
COc1nc2ccccc2cc1-c1nc2c(cnn2-c2ccc(Br)cc2)c(=O)[nH]1,24.5,16.3%,52.6%,66.9%,-7.26% (active),41.3,16.9%,-31.7% (active),46.9%,-7.56% (active),24%,8.03% (active),-12.9% (active),21.5,15.7%,13.6,5.23% (active),24.9%,31.7%,43.4%
N#Cc1cccc(NC(=O)c2cc(-c3ccc(F)cc3F)ccc2O)c1,18.4,13.3%,-25.1% (active),-2.77% (active),3.07% (active),14.5,80.5%,16.3%,-10% (active),23.6%,13.3%,104%,11.5%,13.7,13%,20.3,-98.5% (active),13.7%,13.2%,25.6%
N#Cc1c(Nc2cccc(Cl)c2)sc(C(=O)c2cc3cc(Cl)ccc3o2)c1N,30.6,51.9%,101%,75.6%,105%,67.7,123%,84%,102%,105%,72.6%,80.5%,101%,97.5,62.6%,62.8,73.4%,78.6%,85.9%,94.3%
COc1ccc(-n2c(N)c(-c3nc4ccccc4[nH]3)cc(C#N)c2=O)cc1,87.9,93.5%,92.1%,90.8%,67.2%,95.8,94.1%,77.2%,96.4%,109%,89.4%,90.2%,60.5%,78.9,103%,85.4,90.9%,102%,98.2%,100%
CC(=O)OC[C@H]1OC(Sc2sc(C(=O)c3ccc(C)cc3)c(N)c2-c2nc3ccccc3s2)[C@H](OC(C)=O)[C@@H](OC(C)=O)[C@@H]1OC(C)=O (stereo not given in full),42.1,68.4%,43.9%,30%,53.5%,71,73.6%,28.2%,79.3%,65.7%,59.5%,69%,25.4%,74.4,59.5%,63.2,45.5%,55.8%,54.5%,76.4%
COc1cccc(-c2nc(-c3ccc(NS(=O)(=O)c4ccccc4)cc3)[nH]c2-c2ccnc(Br)c2)c1,44.3,5.37% (active),40.2%,30.1%,-24.5% (active),31.4,3.83% (active),36.6%,48.7%,27.1%,3.93% (active),32.8%,15%,39.8,35.4%,15.1,41.7%,14.8%,4.69% (active),25.6%
O=CN1N=C(c2ccc(Nc3ccnc4cc(Cl)ccc34)cc2)CC1c1ccccc1 (stereo not given),35.8,11.8%,24.7%,32.9%,31.4%,37.4,17.4%,25.9%,63.3%,25.6%,15.4%,11.6%,56.4%,52.8,34.5%,42.4,1.49% (active),38.4%,13.7%,44.4%
COC(=O)Nc1ccc(-c2nc(-c3cccc(OC)c3)c(-c3ccnc(Br)c3)[nH]2)cc1,81.4,13.8%,66.7%,65.3%,-12.2% (active),76,9.58% (active),51.6%,71.7%,42.5%,17.8%,50.5%,37.5%,61.6,51.5%,34,50.2%,47.2%,23.6%,62.3%
